# Screening results from PubChem.
# Shown is part of a subset that was picked to be rich in hits.
# CendR NRP1 mod – alters CendR peptide binding to human NRP-1; O14786; FAM-RPARPAR peptide binding to NRP-1, fluorescence polarization; inhibition, % at 25 µM; 360,000 tested, 0.85% active; AID 602438;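 active means inhibition or corrected inhibition above about 18%, plus a signal ratio from 0.5 to 1.5, limit read from the data, passing the limit was not always enough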
# ARNT TACC3 PPI – disruptors of human ARNT/TACC3 interaction. Q9Y6A5. AlphaScreen His-ARNT PAS-B/GST-TACC3 binding, luminescence; TACC3 fragment carries E629A point mutation. inhibition, % at 9.99 µM. 390,000 tested, 0.66% active;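 active means mean inhibition of replicates at least 50% and at least half of replicates each reaching 50%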;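 further: 0% = complete ARNT plus TACC3 wells and 100% = ARNT alone without TACC3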
# ALR inh – inhibitors of human sulfhydryl oxidase ALR; P55789; purified ALR, DTT oxidation, H2O2 HRP-luminol luminescence; inhibition, % (no concentration beside the values); 290,000 tested, 3.8% active; AID 485317;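 active means mean replicate inhibition above about 79%, with every replicate also reaching it, limit read from the data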
# ERp5 block – ERp5 (human) disulfide isomerase inhibition; inhibition, % at 9.99 µM; 350,000 tested, 0.05% active; ERp5 insulin aggregation, absorbance 650 nm, 90 min;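 active means mean replicate inhibition above about 25%, with every replicate also reaching it, limit read from the data, passing the limit was not always enough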
# Target sequence (Q15084 whole entry, looked up): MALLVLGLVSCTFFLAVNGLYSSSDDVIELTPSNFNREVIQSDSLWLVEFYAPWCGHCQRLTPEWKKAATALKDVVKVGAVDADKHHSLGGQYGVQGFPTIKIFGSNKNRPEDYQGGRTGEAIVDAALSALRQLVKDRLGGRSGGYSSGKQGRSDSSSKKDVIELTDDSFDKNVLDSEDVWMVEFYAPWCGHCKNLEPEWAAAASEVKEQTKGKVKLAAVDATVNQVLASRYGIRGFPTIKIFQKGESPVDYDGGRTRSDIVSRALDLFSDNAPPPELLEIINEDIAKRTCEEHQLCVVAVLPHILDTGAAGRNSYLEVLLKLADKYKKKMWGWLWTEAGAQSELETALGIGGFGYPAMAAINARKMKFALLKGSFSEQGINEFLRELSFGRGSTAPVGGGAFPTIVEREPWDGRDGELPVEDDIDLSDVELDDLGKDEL
# PglD inh – PglD (C. jejuni) enzyme inhibition; AID 602405; inhibition, % at 12.5 µM; 360,000 tested, 0.098% active; purified PglD enzyme, DTNB colorimetric CoA detection; in the data active means inhibition above about 16%, passing the limit was not always enough
# PDI inh – inhibitors of human protein disulfide isomerase | P07237 | PDI insulin aggregation turbidity, A650, 90 min | inhibition, % at 10 µM | 350,000 tested, 0.052% active;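 active means mean inhibition across replicates of 30% or more, whatever share of single replicates reach that level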
# Numbers without * were called inactive; ? = inconclusive; · = not tested or not shown.
SMILES,CendR NRP1 mod,ARNT TACC3 PPI,ALR inh,ERp5 block,PglD inh,PDI inh
Cc1ccc(NC(=O)CCCn2c(=S)[nH]c3ccsc3c2=O)cc1C,-8,0,84*,1,3,-6
CCC(=O)N[C@H]1CC[C@H](CC(=O)NCc2ccccc2OC)O[C@H]1CO,·,-7,·,-2,0,·
CC(C)(C)c1nnc(N/N=C/c2cc(Br)ccc2O)n(N)c1=O,-2,58*,-9,·,-9,3
Cc1ccccc1S(=O)(=O)NCC[C@H]1CC[C@@H](NC(=O)C2CCOCC2)[C@H](CO)O1,·,0,·,1,4,·
Cc1sc2nc(CSCC(=O)Nc3ccc(C(F)(F)F)cc3)[nH]c(=O)c2c1C,-3,-1,·,1,-3,-2
COc1ccc(S(=O)(=O)N(C)C[C@@H]2Oc3c(NC(=O)c4cc(C)nn4C)cccc3C(=O)N([C@H](C)CO)C[C@@H]2C)cc1,·,·,·,-4,0,·
COc1ccc(OCC(=O)N/N=C(\C)c2ccc(OC)cc2)cc1,-11,-3,·,3,·,5
C[C@H](CO)N1C[C@H](C)[C@@H](CN(C)Cc2ccc(C(=O)O)cc2)Oc2ccc(NC(=O)Nc3ccc(C(F)(F)F)cc3)cc2CC1=O,·,6,·,4,-1,·
N#C/C(=C/c1ccc([N+](=O)[O-])cc1)C(=O)Nc1ccccc1O,-10,-17,?,-4,0,-1
Cc1nn(-c2ccccc2)c(Cl)c1/C=N/Nc1ccc(Cl)c(C(=O)O)c1,-13,0,96*,·,·,-2
CCCCNC(=O)CC(C(=O)N1CCc2ccccc21)n1ccnc1 (centres undefined),7,30,-12,·,-5,14
CCC(=O)N(C)C[C@@H]1Oc2ncc(-c3ccccc3C)cc2C(=O)N([C@H](C)CO)C[C@H]1C,·,-10,·,-3,-2,·
OCC(CO)(CO)NCC(O)CN1c2ccccc2Sc2ccccc21 (centres undefined),-2,0,99*,·,1,-2
CCn1c(C)nc2cc(C(=O)NNC(=S)Nc3ccc(Cl)cc3)ccc21,4,11,87*,-1,0,0
CN(C)c1ccc2c(c1)[C@H]1C[C@H](CC(=O)NCc3ccc(Cl)cc3)O[C@@H](CO)[C@H]1O2,·,11,·,-5,-3,·
O=C(N/N=C/c1cc([N+](=O)[O-])ccc1O)c1cccc(N2CCCC2=O)c1,4,78*,4,-2,-11,-8
C#CCOCCOCCOCCNc1nc(N2CCN(C(=O)[C@H](CCCCN)n3cc([C@@H](N)CC(C)C)nn3)CC2)nc(N2CCN(C(=O)[C@H](Cc3ccc(O)cc3)n3cc([C@@H](N)CC(C)C)nn3)CC2)n1,·,·,-25,·,·,·
Fc1ccc(NCc2cccnc2)cc1F,10,2,-15,2,·,-22
C[C@H]1CN([C@@H](C)CO)C(=O)c2cc(NC(=O)Nc3ccccc3)ccc2O[C@H]1CN(C)S(=O)(=O)c1cccs1,·,1,·,-11,-5,·
COc1ccc(NC(=O)N(C)C[C@@H]2Oc3c(NC(=O)Nc4ccc(F)cc4)cccc3C(=O)N([C@@H](C)CO)C[C@H]2C)cc1,·,27,·,1,-4,·
C[C@@H]1CN([C@@H](C)CO)C(=O)c2cc(NC(=O)c3ccccc3)ccc2O[C@@H](C)CCCCO[C@@H]1CN(C)C(=O)C1CCCCC1,·,·,·,-3,-1,·
N/C(=N\OS(=O)(=O)c1ccccc1)c1ccccn1,-2,65*,-26,·,·,1
CC(C)CC(NS(=O)(=O)c1ccccc1S(=O)(=O)NC(CC(C)C)C(=O)O)C(=O)O (centres undefined),26*,-13,5,-3,-1,-3
Nc1ccc2nc(-c3ccccc3)[nH]c2c1,8,-2,99*,·,2,-5
CCOC(=O)C(=NCCCN(C)C)NNc1cc(C(F)(F)F)ccc1Cl,17,-2,51,1,0,3
SMILES,CendR NRP1 mod,ARNT TACC3 PPI,ALR inh,ERp5 block,PglD inh,PDI inh
Cc1ccc(NC(=O)CNC(=O)c2ccc(C)o2)cc1,-10,1,-11,-1,1,14
C[C@@H]1CN([C@@H](C)CO)S(=O)(=O)c2ccc(C3=CCCCC3)cc2O[C@@H]1CN(C)S(=O)(=O)c1cn(C)cn1,·,-6,·,-4,-8,·
COc1ccc(C#Cc2cnc3c(c2)C(=O)N([C@@H](C)CO)C[C@H](C)[C@@H](CN(C)C(=O)CN(C)C)O3)cc1,·,10,·,4,-2,·
C=CCn1sc(N)c(C(=O)OCC)c1=S,8,2,99*,·,-3,-4
CCCNC(=O)C[C@@H]1C[C@H]2c3cc(NS(C)(=O)=O)ccc3O[C@H]2[C@H](CO)O1,·,-9,·,·,-1,·
O=C(NNC(=S)NC(=O)c1cccc([N+](=O)[O-])c1)c1ccc(O)cc1,-6,16,88*,-1,·,5
O=C(CNC(=O)c1ccccc1F)OCc1csc(-c2ccccc2)n1,4,1,99*,-2,-3,1
CCOC(=O)c1ccc(NC(=O)CSc2nc3c(c(=O)n2-c2ccccc2OC)SCC3)cc1,20,-14,99*,3,4,·
Cc1cccc2sc(NC(=O)CN3C(=O)C4CC=CCC4C3=O)nc12 (centres undefined),32*,-2,0,0,·,7
O=C(CN1C(=O)S/C(=C\C=C\c2ccccc2)C1=O)Nc1ccc(C(=O)O)cc1,-10,-7,98*,-1,3,12
CCC(=O)N1C[C@H](C)[C@@H](OC)CN(C)C(=O)c2ccc(NC(=O)C3CCOCC3)cc2OC[C@H]1C,·,0,·,·,-1,·
CN(C)CC#Cc1ccc([C@@H]2[C@@H](CO)N3CCCCN(C(=O)Nc4ccc(F)cc4)C[C@H]23)cc1,·,10,·,-7,3,·
COc1ccc(/C=C2/C(=O)ON=C2C)cc1Br,-15,11,3,-1,7,14
CCOC(=O)C1(C)/C(=N/Nc2ccc(Cl)cc2)C(=O)C(=O)N1c1ccccc1 (centres undefined),8,7,99*,·,5,-1
Cc1nn(C)c(C(=O)N/N=C/c2ccccc2)c1[N+](=O)[O-],5,0,-3,·,2,-3
CCOC(=O)C1CCN(S(=O)(=O)c2cccc(-c3cn4cc(Cl)ccc4n3)c2)CC1,-10,-2,99*,·,·,8
COc1ccc(/C=N/Nc2nc3ccccc3s2)cc1O,4,-2,·,-4,·,1
Cc1oc(-c2cccs2)nc1CSCC(=O)NC1CC1,-2,1,·,·,·,-4
COCCNC(=S)NN(c1ccccc1)c1ccccc1,10,1,82*,4,·,4
CCOc1cc(C=NNC(=O)c2cccc(S(=O)(=O)N3CCCC3)c2)ccc1O,-3,31,95*,5,·,-1
C/C=C/c1ccc([C@@H]2[C@@H](CO)N3C(=O)CN(Cc4ccccc4)C[C@H]23)cc1,·,·,·,1,·,·
CCOC(=O)c1nn(-c2ccc(C)c(C)c2)cc1O,-4,-12,97*,·,13,8
Cc1cnc(C(=O)OCC(=O)Nc2sc3c(c2C#N)CCC3)cn1,38*,3,21,-3,-2,-1
